From PubChem BioAssay
D1 antag – Antagonist of Human D 1 Dopamine Receptor: qHTS; D(1A) dopamine receptor (Homo sapiens), P21728; HEK293 TREx D1 cells, calcium flux, dopamine EC80; active compounds read low; activity change, negative = inhibition, % at 10 µM; hit rate 3.2% among 360,000; in the data active means activity change below about -30%
Target sequence (P21728 whole entry, looked up): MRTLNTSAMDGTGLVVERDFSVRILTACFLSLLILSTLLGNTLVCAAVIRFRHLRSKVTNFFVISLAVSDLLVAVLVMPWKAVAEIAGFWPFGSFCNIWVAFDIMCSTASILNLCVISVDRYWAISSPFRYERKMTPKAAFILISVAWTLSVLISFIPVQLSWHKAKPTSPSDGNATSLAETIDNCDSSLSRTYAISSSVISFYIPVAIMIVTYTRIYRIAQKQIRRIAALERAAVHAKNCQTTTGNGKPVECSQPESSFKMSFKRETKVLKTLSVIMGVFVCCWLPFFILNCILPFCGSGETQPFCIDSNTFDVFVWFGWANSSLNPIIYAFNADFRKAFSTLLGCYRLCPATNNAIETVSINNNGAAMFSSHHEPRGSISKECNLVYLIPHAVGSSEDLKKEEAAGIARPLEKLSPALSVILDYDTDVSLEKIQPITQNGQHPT
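After overnight tetracycline induction at 30 C, force-coupled D1 HEK293 cells took up a no-wash calcium dye at room temperature. Compounds were added and monitored 180 s, and the response to EC80 dopamine was then recorded.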
D1 agonist – Allosteric Agonists of the Human D1 Dopamine Receptor: qHTS | hit rate 1% among 360,000 | HEK293 T-REx D1 cells, calcium flux, agonist mode | AID 504660, 2011 | activation, % at 2 µM | D(1A) dopamine receptor (Homo sapiens), P21728; in the data active means activation above about 30%
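Inducible HEK293 T-REx D1 cells, force-coupled to calcium signalling, were plated at 4000 cells/well with tetracycline and held overnight at 30 C. After no-wash calcium dye loading, compound-evoked calcium rise over 180 s flagged agonists.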
TRPV1 potentiator – HTS Assay for Compounds that Act as Potentiators of the Vanilloid Receptor 1. TRPV1-expressing cells, Fluo-8 calcium influx, capsaicin EC20 potentiation. potentiation, % at 8.33 µM. hit rate 0.02% among 320,000. AID 540277, 2011; in the data active means potentiation above about 80%; inconclusive means between about 30% and that limit
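Cells expressing TRPV1 were dye-loaded with Fluo-8 and read kinetically: 10 s baseline, 3 min after compound (agonist portion), then 2 min after EC20 capsaicin (allosteric enhancer portion). Calcium-bound dye fluorescence at 480/520 nm.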
D1 potentiator – Potentiators of Human D1 Dopamine Receptor: qHTS | potentiation, % at 10 µM | hit rate 0.036% among 360,000 | HEK293 TREx D1 cells, calcium flux, dopamine EC20 potentiation; in the data active means potentiation above about 30%
TRPV1 agonist – HTS Assay for Compounds that Act as Agonists of the Vanilloid Receptor 1; hit rate 0.19% among 320,000; AID 540275, 2011; activation, % at 8.33 µM; TRPV1-expressing cells, Fluo-8 calcium influx, agonist mode; in the data active means activation above about 80%; inconclusive means between about 30% and that limit
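TRPV1-expressing cells were cultured overnight at 35.5C and loaded with Fluo-8 calcium dye for 40 to 90 min at room temperature. After a 10 s baseline, compound was added and calcium influx was read kinetically for 3 min (ex 480/em 520 nm).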
Numbers stand for hits; – = inactive; ? = inconclusive; · = no result shown. Rows were chosen to be rich in hits. Some 4.2% of all compounds tested hit in one or more screens of this group.

SMILES | D1 antag | D1 agonist | TRPV1 potentiator | D1 potentiator | TRPV1 agonist
Cn1c(O)c(/C=C/C=Nc2ccccc2)c(=O)n(C)c1=S | – | 64 | – | – | –
CN1C(=O)C(=Cc2sc(=O)n(-c3ccccc3)c2N2CCCCC2)C(=O)N(C)C1=O | – | 67 | – | – | –
c1ccc2c(CCNCc3ccc4c(c3)OCO4)c[nH]c2c1 | -43 | 99 | – | – | –
Cc1ccccc1-n1c(O)c(/C=C2/C(c3ccccc3)=Nc3ccccc32)c(=O)[nH]c1=O | -50 | – | – | – | –
CC1(C)OC(c2ccccc2)=C/C(=C/C=C2C(=O)NC(=S)NC2=O)O1 | – | – | – | – | –
COc1cccc(-n2c(/C=C/c3ccccc3O)nc3ccccc3c2=O)c1 | – | – | · | – | ·
CCCCCC[N+](=O)[O-] | · | – | – | – | –
COc1ccc(CN2C(=O)NC(=O)/C(=C/c3ccc(OC)c(OC)c3OC)C2=O)cc1 | -35 | – | – | – | –
N#Cc1cccc(NC(=O)CSc2nc3c(cc2C#N)N2CCC3CC2)c1 | – | – | · | – | ·
NC(=O)c1ccc(NC(=O)c2cccn(Cc3ccccc3)c2=O)cc1 | · | – | · | – | ·
Cc1cc2c(C(F)(F)F)cc(=O)oc2c2c1NCCC2 | – | 113 | – | – | ?
CCN(CC)c1ccc(CNCCc2ccc(F)cc2)cc1 | – | 64 | – | – | –
CC1(C)CN=C(Nc2ccc(F)c(Cl)c2)S1 | – | 34 | – | – | –
CCCCCCCCCCCCCCCC[N+](C)(C)C | – | 31 | – | – | –
CCOc1ccccc1CNCCc1ccc2c(c1)OCO2 | – | – | – | – | –
CCCOc1ccc(C2SCC(=O)Nc3c2c(C)nn3-c2cccc(C)c2)cc1OC (stereo not drawn) | – | – | · | – | ·
Cc1ccc(-n2c(/C=C/c3cc(Br)cs3)nc3ccccc3c2=O)cc1C | – | – | · | – | ·
Cc1ccc(CN2C3CCCC2CC(NC(=S)NCc2ccccc2)C3)cc1 (stereo not drawn) | -75 | 34 | – | – | –
O=C(CCc1nc(C2=CCN(Cc3cccc(Cl)c3)CC2)no1)Nc1ccccc1F | – | – | · | – | ·
O=C(COc1ccccc1Cl)N1CCN(CCc2ccccn2)CC1 | – | – | · | – | ·
Cc1[nH]c2ccccc2c1CCCNC1CCCCC1 | – | 37 | – | – | –
Cn1c(O)c(C=Nc2ccc(Br)cc2)c(=O)n(C)c1=O | – | – | – | – | –
CCc1ccc(OCC(=O)N2CCN(CCc3ccncc3)CC2)cc1 | – | – | · | – | ·
Nc1c(C(=O)NCCN2CCOCC2)c2nc3ccccc3nc2n1Cc1ccccc1 | – | – | – | – | –
Cc1cccc(CN2C(=O)CN=C(c3ccccc3Cl)c3cc(Cl)ccc32)c1 | – | – | · | – | ·
SMILES | D1 antag | D1 agonist | TRPV1 potentiator | D1 potentiator | TRPV1 agonist
Cc1cccc2sc(NC(=O)c3cccn(Cc4ccccc4)c3=O)nc12 | · | – | · | – | ·
CCOc1ccc(CNCCc2ccc3c(c2)OCO3)cc1 | – | 30 | – | – | –
c1ccc2c(CNC3CCCCCC3)c[nH]c2c1 | – | – | – | – | –
O=C(Cn1nc(-c2ccc(Cl)cc2)ccc1=O)N1CCC2(CC1)OCCO2 | -35 | – | 105 | – | –
c1ccc(CNCCc2c[nH]c3ccccc23)cc1 | – | – | – | – | –
CNS(=O)(=O)c1ccc(N=Cc2c(O)n(-c3cccc(C)c3)c(=O)[nH]c2=O)cc1 | – | – | – | – | –
COc1cc(/C=C/c2nc3ccccc3c(=O)n2-c2ccccc2O)ccc1O | – | 49 | – | – | –
CCCN1CCC[C@@H](c2cccc(O)c2)C1 | -54 | – | – | – | –
Fc1ccc(CNCCc2ccc3c(c2)OCO3)cc1 | – | – | – | – | –
CCCCc1nn2c(=O)cc(COC(=O)Cc3ccccc3)nc2s1 | – | – | · | – | ·
CC(C)c1ccc(OCC(=O)N2CCN(CCc3ccncc3)CC2)cc1 | – | – | · | – | ·
Cc1cccc(Cn2cccc(C(=O)Nc3cc(C)on3)c2=O)c1 | · | – | · | – | ·
Cc1ccc(-c2nc(CN3C(=O)CN=C(c4ccccc4)c4ccccc43)c(C)o2)cc1 | – | – | · | – | ·
CN1CCC(N(C)c2nc(-c3ccc([N+](=O)[O-])cc3)nc3ccccc23)CC1 | – | 37 | · | – | ·
O=c1cc(C(F)(F)F)c2cc3c4c(c2o1)CCCN4CCC3 | -65 | 330 | – | – | ?
CCCN1C2CCCC1CC(NC(C)=O)C2 (stereo not drawn) | – | – | – | – | –
COc1ccccc1-c1nn2c(=O)cc(CN3CCN(C(=O)COc4ccccc4Cl)CC3)nc2s1 | – | – | · | – | ·
Cc1cccc(-n2c(O)c(/C=C/C=Nc3ccccc3)c(=O)[nH]c2=O)c1 | – | 34 | – | – | –
CCc1ccc(CNCCc2ccc(F)cc2)cc1 | – | 62 | ? | – | –
Cc1cccc(-n2c(O)c(/C=C3/C(c4ccccc4)=Nc4ccccc43)c(=O)[nH]c2=O)c1 | – | – | – | – | ?
O=C(CCn1nc(-c2ccc(Cl)cc2)ccc1=O)N1CCC2(CC1)OCCO2 | – | – | – | – | –
Fc1ccc(CCNCc2ccc(Cl)c(Cl)c2)cc1 | – | – | – | – | –
CCN(CC)C(=O)c1ccc(NC(=O)c2cccc(S(=O)(=O)N3CCN(Cc4ccccc4)CC3)c2)cc1 | -32 | – | – | – | –
COc1ccccc1-n1c(/C=C/c2ccc(O)cc2)nc2ccccc2c1=O | -30 | – | – | – | –
COCCCn1c(N)c(C(=O)OC(C)COC)c2nc3ccccc3nc21 (stereo not drawn) | -32 | – | – | – | –
SMILES | D1 antag | D1 agonist | TRPV1 potentiator | D1 potentiator | TRPV1 agonist
C/C=C(\C)C(=O)OC1C(C)=C2C(C1OC(=O)CCCCC)C(C)(OC(C)=O)CC(OC(=O)CCC)C1(O)C2OC(=O)C1(C)O (stereo not drawn) | -31 | 109 | – | – | –
CC12CN3CC(C)(CN(C1)C3c1cccnc1)C2=O (stereo not drawn) | – | – | – | – | –
c1cc(C2N3CCCN2CC3)ccn1 (stereo not drawn) | -44 | – | – | – | –
CN1/C(=C\C=C2C(=O)NC(=S)NC2=O)C(C)(C)c2ccccc21 | – | 484 | – | – | 98
CCc1ccccc1NC(=O)c1cccn(Cc2ccccc2F)c1=O | – | – | · | – | ·
O=[N+]([O-])c1ccc(N2CCNCC2)cc1N1CCCCC1 | – | – | – | – | –
Nc1c(C(=O)NCCN2CCOCC2)c2nc3ccccc3nc2n1Cc1ccco1 | -42 | – | – | – | –
CCCC12CN3CC(C)(CN(C1)C3c1ccccn1)C2=O (stereo not drawn) | – | – | · | – | ·
Cc1ccc(C)c(CN2C(=O)c3ccccc3Sc3ccc(C(=O)N4CCC5(CC4)OCCO5)cc32)c1 | – | – | · | – | ·
